Assay outcomes as filed in PubChem.
PTPN22 act: LYP phosphatase activators, primary screen, biochemical, DiFMUP fluorescence, 2 µM. recombinant LYP; 0 = plate median, 100 = signal doubled. Tyrosine-protein phosphatase non-receptor type 22 (Homo sapiens), Q9Y2R2. AID 697, 2007. actives 0.11% (n = 96,000). activation, % at 2 µM;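 active = activation at 2 µM above a set limit, the mean plus 5 SD, cut at about 37% in these data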
S1P2 antag: human S1P2 receptor antagonists, primary screen, cell-based; Sphingosine 1-phosphate receptor 2 (Homo sapiens), O95136; inhibition, % at 5 µM; cell-based S1P2 antagonist assay, inhibition at 5 uM; actives 0.21% (n = 97,000); in the data active = inhibition above about 45%;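 note: CRE beta-lactamase reporter cells expressing human S1P2 stimulated with S1P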
GALR2 antag: GALR2 antagonists in receptor-expressing cells, primary screen | antagonist mode | actives 0.39% (n = 140,000) | Galanin receptor type 2 (Homo sapiens), O43603 | inhibition, % at 4 µM | AID 828, 2007; in the data active = inhibition above about 27%;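 note: cells stimulated with galanin 1-16 at roughly its EC80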
Target sequence (O43603 whole entry, looked up): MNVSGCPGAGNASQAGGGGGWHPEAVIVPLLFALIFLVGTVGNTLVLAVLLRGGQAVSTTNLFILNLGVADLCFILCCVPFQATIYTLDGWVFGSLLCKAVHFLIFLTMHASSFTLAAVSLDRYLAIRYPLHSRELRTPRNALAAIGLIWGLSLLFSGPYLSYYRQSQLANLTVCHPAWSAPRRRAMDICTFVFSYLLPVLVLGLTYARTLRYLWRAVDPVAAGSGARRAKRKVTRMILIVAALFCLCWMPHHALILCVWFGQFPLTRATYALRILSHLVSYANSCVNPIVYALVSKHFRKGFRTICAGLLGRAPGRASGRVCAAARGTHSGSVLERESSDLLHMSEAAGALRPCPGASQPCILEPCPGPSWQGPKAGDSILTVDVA
GALR2 agonist: GALR2 receptor agonists, primary screen, cell-based; Galanin receptor type 2 (Homo sapiens), O43603; GALR2-expressing cells, agonist activation read-out; activation, % (test concentration not listed); actives 0.48% (n = 140,000); in the data active = activation above about 5%, passing the limit was not always enough
S1P2 agonist: S1P2 receptor agonists, primary screen, cell-based. S1P2-expressing cell line, agonist reporter read-out. AID 729, 2007. activation, % at 4.5 µM. actives 0.46% (n = 97,000); in the data active = activation above about 16%
PTPN22 inh 2: PTPN22 phosphatase inhibitors, primary screen, biochemical, DiFMUP fluorescence, 2 µM; Tyrosine-protein phosphatase non-receptor type 22 (Homo sapiens), Q9Y2R2; recombinant LYP catalytic domain; inhibition, % at 2 µM; actives 0.21% (n = 96,000);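 active = inhibition at 2 µM at or above a set limit, the screen mean plus 3 SD, cut at about 24% in these data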
Hits are given with their value; n = inactive; x = not tested or not shown. Sampled rows, rich in hits. Any-hit rate of the full collection: about 1.3%.

SMILES | PTPN22 act | S1P2 antag | GALR2 antag | GALR2 agonist | S1P2 agonist | PTPN22 inh 2
N#C/C(=C\c1ccc(N2CCOCC2)o1)c1ccccc1 | n | n | n | n | n | n
Cc1ccc2c(Cl)cc(Cl)c(OCC(=O)NCc3ccco3)c2n1 | n | n | n | n | n | 30
Cc1cccc(Nc2nc(N)c([N+](=O)[O-])c(NCc3ccco3)n2)c1 | x | x | n | n | x | x
COc1cc2c(cc1OC)C1=C(C#N)CC/C(=N\S(=O)(=O)c3cccc(Cl)c3)N1CC2 | n | n | n | n | 49 | n
COc1ccc(-c2cn(-c3ccc(C)cc3)c(=O)n2CC(=O)Nc2cccc(F)c2)cc1 | n | n | n | 15 | n | n
CCN(CC)c1nc(-c2ccc(Cl)cc2)cc(C(F)(F)F)c1C#N | n | n | n | n | n | n
Cc1cc(OCC(=O)N2CCCC2)cc(C)c1Cl | n | n | n | n | n | n
CC(C)(C)c1ccc(CSc2nnc(-c3ccccn3)n2Cc2ccco2)cc1 | n | n | n | n | 32 | n
CCCCCCc1cc2cc(C(=O)NC)c(=N)oc2cc1O | n | n | n | n | n | n
COC(=O)C1=CN(CCCN2CCCC2=O)C=C(C(=O)OC)C1c1cccs1 | n | n | n | n | n | n
Cc1cccn2c(=O)c3cc(C#N)c(=NC(=O)c4ccncc4)n(CCCOC(C)C)c3nc12 | n | n | n | n | 18 | n
CN1CCN(c2nc(-c3ccccc3)c3cc(Cl)ccc3n2)CC1 | n | n | n | 18 | 25 | n
COc1cnc(-c2ccccn2)nc1Sc1ccc(Cl)cc1 | n | n | n | n | n | 30
Cc1cc(C)n2cc(CSc3nc4cc(Cl)ccc4o3)nc2n1 | n | n | n | n | 17 | n
CNc1nc(Nc2ccc(Br)cc2)nc(N)c1[N+](=O)[O-] | x | x | n | 5.3 | x | x
Cc1ccc(-c2nc3ccccc3c(=O)n2Cc2ccccc2)cc1 | x | x | n | n | x | x
COc1ccc(OC)c(N=c2oc3cc(O)ccc3cc2C(N)=O)c1 | n | n | n | 5.3 | n | n
N#C/C(=C/c1ccc(N2CCCCCC2)o1)c1ccc(F)cc1 | n | 80 | 37 | n | n | n
N#C/C(=C/c1ccc(N2CCCCCC2)o1)c1cccc(F)c1 | n | 50 | n | n | n | n
CCOC(=O)c1ccc(NC(=O)CSc2nc(NC(=O)c3ccccc3)c3c(C)c(C)oc3n2)cc1 | n | n | n | n | n | 25
Oc1cccc2ccc(Nc3ccccn3)nc12 | x | x | 30 | n | x | x
COc1cc(NC(=S)N2CCN(C(c3ccccc3)c3ccccc3)CC2)cc(OC)c1 | n | n | n | n | n | n
COc1ccccc1NS(=O)(=O)c1cc([N+](=O)[O-])ccc1N/N=C/c1c(C)[nH]c2ccccc12 | n | 69 | n | n | n | n
NC(=O)C1CCN(C(=O)/C=C/c2ccco2)CC1 | x | x | n | n | x | x
OC1(c2cccc(C(F)(F)F)c2)CCN(c2ncnc3c2[nH]c2ccc(F)cc23)CC1 | n | 49 | n | n | n | n
SMILES | PTPN22 act | S1P2 antag | GALR2 antag | GALR2 agonist | S1P2 agonist | PTPN22 inh 2
O=C(NCc1ccccc1Cl)C1CCCN(S(=O)(=O)c2cccc3nsnc23)C1 (stereo not given) | n | n | n | n | n | n
CC(C)Cn1c(=O)c(C(=O)N/N=C/c2cccc(F)c2)c(O)c2ccccc21 | x | x | n | n | x | x
O=C(CNc1ccc2ccccc2c1)N/N=C/C=C/c1cccc([N+](=O)[O-])c1 | x | x | n | n | x | x
Cn1cccc1C1Nc2ccccc2NC2=C1C(=O)CC(C)(C)C2 (stereo not given) | n | n | n | n | n | n
CCNCCNc1ccc(Cl)cc1[N+](=O)[O-] | n | n | n | n | n | n
CCN(CC)c1ccc2cc(C(=O)Nc3ccccn3)c(=O)oc2c1 | x | x | n | 19 | x | x
COc1cc2c(C(=O)N3CCN(c4ccccc4C)CC3)c(C)oc2cc1Br | n | n | n | n | n | n
Cc1cccc2c(SCC(=O)NCC3CCCO3)nc(-c3ccc(F)cc3)nc12 (stereo not given) | n | n | n | n | n | n
COc1cnc(N(C)C)nc1Sc1ccc(Cl)cc1 | n | n | n | n | n | n
Cc1ccc(-n2ncc3c(N4CCN(c5ccccc5)CC4)ncnc32)c(C)c1 | n | 60 | n | n | n | n
O=C(Cc1cnn(-c2ccccc2)c1)c1ccc(O)c(O)c1O | n | n | n | n | n | 29
O=C(Nc1nnc(SCc2cccc3ccccc23)s1)C1COc2ccccc2O1 (stereo not given) | x | x | n | n | x | x
COC(=O)c1cc(C(=O)Nc2cc(C)ccn2)cc([N+](=O)[O-])c1 | n | n | n | n | n | n
Cc1ccccc1N(C(=O)Cc1c[nH]c2ccccc12)C(C(=O)NC1CCCCC1)c1ccco1 (stereo not given) | x | x | n | 6.1 | x | x
O=c1cc(CNc2ccc(Br)cc2)nc2sccn12 | x | x | n | n | x | x
NC(=O)c1cc2ccc(O)cc2oc1=NCc1ccccc1 | x | x | n | 45 | x | x
Cc1nn(CC(=O)OC(C)C(=O)Nc2ccccc2[N+](=O)[O-])c(C)c1[N+](=O)[O-] (stereo not given) | x | x | n | n | x | x
Cc1cccc(N2CCN(C(=O)C3CCN(S(=O)(=O)c4cccnc4)CC3)CC2)c1C | n | n | n | n | n | n
CCCc1cc(C(=O)Nc2c(C)n(C)n(-c3ccccc3)c2=O)no1 | n | n | n | n | n | n
CCCNC(=O)c1c(N)n(-c2cccc(OC)c2)c2nc3ccccc3nc12 | n | n | n | 18 | 21 | n
CCN(CC)c1ccc2cc(NC(=O)CCC(=O)O)c(=O)oc2c1 | x | x | 50 | n | x | x
Cc1cc(C)n2c(Br)c(CSc3nc4ccccc4o3)nc2n1 | n | n | n | n | 17 | n
C(=C\c1ccccc1)/CSc1nnc(-c2ccccc2)n1Cc1ccco1 | n | n | n | n | 53 | n
CC(C)C1N=C2c3ccccc3N=C(SCc3cc(=O)n4cc(Cl)ccc4n3)N2C1=O (stereo not given) | n | n | n | n | 25 | n
COc1ccc(C(=O)c2sc3nc(-c4ccccc4)ccc3c2N)cc1OC | n | 57 | n | n | n | 25
SMILES | PTPN22 act | S1P2 antag | GALR2 antag | GALR2 agonist | S1P2 agonist | PTPN22 inh 2
COC(=O)CSc1ccc(S(=O)(=O)N2CCOCC2)cc1[N+](=O)[O-] | x | x | n | n | x | x
N#CCSc1nnc(COc2cccc3ccccc23)n1-c1ccccc1 | n | n | n | n | n | n
O=C(NNC(=O)c1cc2cc3ccccc3nc2s1)c1cccc(Cl)c1 | n | n | n | n | n | 27
CC1=CCC2([N+](=O)[O-])CN(CC(=O)O)CC1([N+](=O)[O-])C2 (stereo not given) | x | x | n | n | x | x
O=C(CSc1ccc(Cl)cc1)Nc1cccc(-c2nc3ccccc3[nH]2)c1 | x | x | n | 6.2 | x | x
O=C1c2cnc3nc(SCc4ccc(Cl)cc4)nn3c2CC2c3ccccc3CCN12 (stereo not given) | n | n | n | n | 22 | n
O=C1COc2ccc(C(=O)c3ccccc3C(=O)O)cc2N1 | x | x | n | n | x | x
Cc1ccccc1OCC(=O)N/N=C/c1ccc2c(c1)OCCO2 | x | x | n | n | x | x
CCOC(=O)C1=C(C)NC(SCC(=O)Nc2nc(C)cs2)=C(C#N)C1c1cccs1 (stereo not given) | n | n | n | 22 | 20 | n
O=C(C#Cc1cccc([N+](=O)[O-])c1)c1ccccc1 | n | 75 | n | n | n | n
